# S2 tox: viability counter-screen for ATXN expression inhibitors | S2 cells (HEK-293 line with an ATXN2-luciferase reporter) viability, CellTiter-Fluor protease fluorescence, 24 h | Potency, µM (top dose mostly 56.7 µM), hits mostly cytotoxic | 0.49% of 400,000 active; note: nearly all actives have a fitted effect of over 40% in size
# RORgamma inh: inhibitors of mouse ROR gamma transcriptional activity. P51450. Drosophila S2 Gal4-RORgamma UAS-luciferase reporter, 20 h. Potency, µM (doses to about 53.6 µM), inactives show at the top dose activity change, negative = inhibition, usual class: inhibitors. 5.4% of 310,000 active. AID 2551; note: % is set by controls: 0 for no effect and ±100 for the full control effect; nearly all actives have a fitted effect of over 60% in size
# Target sequence (P51450 whole entry, looked up, the tested form may be a part): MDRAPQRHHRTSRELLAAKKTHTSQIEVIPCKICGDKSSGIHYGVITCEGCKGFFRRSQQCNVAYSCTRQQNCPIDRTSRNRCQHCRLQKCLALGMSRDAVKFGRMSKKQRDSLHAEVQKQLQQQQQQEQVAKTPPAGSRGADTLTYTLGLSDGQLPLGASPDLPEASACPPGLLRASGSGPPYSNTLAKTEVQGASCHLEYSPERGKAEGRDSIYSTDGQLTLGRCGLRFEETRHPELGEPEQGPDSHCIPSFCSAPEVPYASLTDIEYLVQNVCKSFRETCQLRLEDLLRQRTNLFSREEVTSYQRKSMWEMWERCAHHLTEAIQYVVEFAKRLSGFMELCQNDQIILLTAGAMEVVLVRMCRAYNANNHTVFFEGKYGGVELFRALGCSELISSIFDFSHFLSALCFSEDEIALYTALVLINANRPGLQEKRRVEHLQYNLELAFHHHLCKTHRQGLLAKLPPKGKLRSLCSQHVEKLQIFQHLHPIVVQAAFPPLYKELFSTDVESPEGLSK
#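 Read-out: Photinus luciferase luminescence; inhibitors lower reporter signal. Insect Schneider cells with Gal4-ROR gamma fusion under metallothionein promoter, UAS reporter; 700 uM final copper sulfate induction, 20 hr, ambient temperature.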
# VP16 counter: Gal4-VP16 reporter inhibition counter-screen | Drosophila S2 Gal4-VP16 UAS-luciferase, luminescence, 20 h | Potency, µM (highest dose often 53.6 µM), for inactives: top-dose activity, negative = inhibition, usual class: inhibitors | 3.5% of 310,000 active;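 note: Gal4-VP16 expression switched on by copper sulfate through the metallothionein promoter; % is set by controls: 0 for no effect and ±100 for the full control effect; nearly all actives have a fitted effect of over 50% in size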
# TGFb inhibitor: inhibitors of TGF-b signaling. HepG2 CAGA-GFP TGF-b/SMAD3 reporter, GFP fluorescence, 18 h; TGF-beta stimulated, 500 pg/mL final. Potency, µM (doses to about 46.1 µM), without a hit: at the top dose activity, negative = inhibition, most hits filed as inhibitors. 1.2% of 410,000 active. AID 588855; note: % is set by controls: 0 for no effect and ±100 for the full control effect; nearly all actives have a fitted effect of over 65% in size
#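 Per well, imaged GFP fluorescence of HEPG2 CAGA-GFP cells gives the signal; cells get compound, then TGF-beta (500 pg/mL final), 18 h at 37 degrees C; %Activity versus -TGF-beta and +DMSO controls.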
# ATXN2 expr inh: ATXN2 expression inhibition | HEK-293 ATXN2-luciferase reporter, luminescence, 24 h | Potency, µM (top dose mostly 57 µM), without a hit: at the top dose activity change, negative = inhibition, most hits filed as inhibitors | 0.72% of 360,000 active | AID 1745845; note: % is set by controls: 0 for no effect and ±100 for the full control effect; nearly all actives have a fitted effect of over 55% in size
#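 qHTS (up to 57 uM final) was run with 24 h compound exposure of reporter cells at 37 °C. Each well was multiplexed: SteadyGlo luminescence measured ATXN2-luciferase expression after a fluorogenic Gly-Phe-AFC viability readout (25 uM final).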
# HepG2 viability: counter-screen for TGF-b inhibitors: cytotoxicity in HepG2 cells; Potency, µM (series often up to 46.1 µM), for inactives: at the top dose activity change, negative = cytotoxicity, usual class: cytotoxic; 0.76% of 410,000 active; HepG2 CAGA-GFP viability, ATP luminescence, 18 h
#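 HepG2 CAGA-GFP cells (1000/well, DMEM with 1% FBS) received compound, then TGF-beta at 500 pg/mL final, and were incubated 18 hours at 37 degrees C. Viability was read by CellTiter-Glo luminescence. Media-only wells were set as complete cell-killing and DMSO as no toxicity.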
# * marks the source's active call; other numbers are inactive results; i = inactive; ? = inconclusive; nt = no result shown. The list is not random: actives were taken first. Their share in the collection is about 6.3%. Calls come from the whole dose curve; as a rule, active = well fitted curve in the direction sought with a large enough effect; inconclusive = small, poorly fitted or top-dose-only effect, or another doubt; inactive = no such curve, though single readings can be large; an effect the other way counts as inactive or inconclusive. Potency is the fitted concentration of half-maximal effect.
SMILES,S2 tox,RORgamma inh,VP16 counter,TGFb inhibitor,ATXN2 expr inh,HepG2 viability
CC(C)c1ccc(/C=N/n2c(COc3ccccc3)n[nH]c2=S)cc1,i,?,10µM*,?,-19.6%,-36.4%
CC1(C)C(c2cccs2)=[N+]([O-])C2(CCCCC/C2=N\NC(N)=S)N1O (stereo not drawn),i,0.631µM*,6.1%,-0.6%,-3.6%,9.6%
CSC(SC)=C(C#N)C(=O)c1ccccc1,nt,-73.9%,11.2µM*,?,22.4µM*,-133.6%
COc1ccc(CCN2C(=O)CSC2=S)cc1OC,22.4µM*,?,-11.2%,?,?,-57.7%
CCN(CC)C(=O)c1ccc2c(=O)n(Cc3ccc4c(c3)OCO4)c(=S)[nH]c2c1,i,11.2µM*,?,?,nt,-8.9%
Cc1ccc(Nc2nc3ccccc3c(=O)s2)cc1,i,6.31µM*,11.2µM*,5.6%,nt,-6.6%
C(=N\Nc1nc2ccccc2[nH]1)/c1cccc2cccnc12,?,0.355µM*,2.24µM*,?,nt,-36.5%
Cc1ccc(S(=O)(=O)N2CCc3cc(C(=O)N(C)Cc4ccccc4)ccc32)cc1,7.08µM*,nt,nt,?,-39.0%,1.5%
CC(C)C[C@H]1CNC(=S)N1CC1CCCN1C[C@H](Cc1ccc(O)cc1)N1C[C@H](Cc2ccccc2)N(CC2CCCCCC2)C1=S (stereo partly drawn),i,nt,nt,?,-11.7%,-27.3%
Cc1ccccc1CN1C(=O)c2ccccc2Sc2ccc(C(=O)OCc3ccco3)cc21,i,nt,nt,-2.4%,1.3%,5.1%
Cc1cc(C)cc(NC(=S)N2CCN(c3ccccn3)CC2)c1,i,15.8µM*,?,?,nt,3.9%
CCOCCCNC(=S)NNC(=O)CCn1nc(C)c(Br)c1C,i,1.41µM*,3.16µM*,-19.6%,-6.6%,7.1%
Cc1ccc(O)c(/C=N/NC(=O)c2[nH]ncc2Br)c1,i,1.26µM*,1.26µM*,?,?,-17.6%
CC(C)OCc1cc(CN2CCN(c3ccccc3)CC2)c(O)c2ncccc12,?,nt,nt,2.24µM*,1.26µM*,-35.8%
Cc1ccccc1C(=O)Nc1nnc(SC(C)C)s1,i,2.51µM*,-0.4%,-12.6%,25.7%,-29.0%
CCOc1ccccc1NC(=S)Nc1ccccc1F,?,11.2µM*,?,8.9%,2.0%,-1.3%
O=C(CCc1ccccc1)c1ccc2c(c1)OCCCO2,i,-0.4%,1.8%,?,106.7%,-2.3%
COCCn1c(=S)[nH]c2cc(C(=O)N3CCCC(C)C3)ccc2c1=O (stereo not drawn),i,?,?,-26.8%,-12.3%,-32.3%
Cc1ccc(-c2nc(-c3ccncc3)no2)cc1C,i,8.91µM*,?,2.9%,14.1%,-5.3%
NNC(=S)NC1CC2CC1C1C=CCC21 (stereo not drawn),i,0.447µM*,2.82µM*,?,3.6%,-32.5%
CCCc1[nH][nH]c(=O)c1C(c1cccc(Cl)c1)C(C#N)C#N (stereo not drawn),i,3.2%,8.9%,-4.6%,-25.4%,-23.0%
O=C(NC1CCSc2ccccc21)c1cccc(Br)c1 (stereo not drawn),i,2.0%,2.2%,5.3%,33.2%,-0.8%
Cc1ccc(-n2c(CNc3ccc(C)c(Cl)c3)n[nH]c2=S)cc1,?,2.51µM*,-16.6%,?,nt,-37.6%
CCOc1ccc(NC(=O)N(Cc2ccc(CC)cc2)Cc2cn[nH]c2-c2ccc(OC)cc2)cc1,nt,nt,nt,8.91µM*,nt,-16.8%
Cc1ccc(C(C[N+](=O)[O-])n2nc(C)cc2C)cc1 (stereo not drawn),i,-21.9%,1.8%,8.7%,-6.7%,7.1%
Cc1cccc(-c2cnc(C)nc2C2CCCN(C(=O)c3cccc(Cn4cccn4)c3)C2)c1 (stereo not drawn),i,nt,nt,nt,nt,nt
CCOc1ccc(NC(=O)c2ccc(F)c(S(=O)(=O)N(CC)Cc3ccccc3)c2)cc1,nt,nt,nt,-2.3%,nt,-28.4%
